Experimental findings from article PMC7862700, “An all-to-all approach to the identification of sequence-specific readers for epigenetic DNA modifications on cytosine” are described below.

Common to all, as to assay: DAPPL (digital affinity profiling via proximity ligation, sequencing); 10 mM Tris-HCl pH 7.5, 50 mM NaCl, 1 mM DTT, 4% glycerol, room temperature, 30 min; GST-TFs on glutathione beads, 16-mer random dsDNA library, 0.1% formaldehyde crosslink after washing; high values mean tight binding
One assay deals with T1, FEV (Homo sapiens, UniProt Q99581 1-238).
T1 sequence: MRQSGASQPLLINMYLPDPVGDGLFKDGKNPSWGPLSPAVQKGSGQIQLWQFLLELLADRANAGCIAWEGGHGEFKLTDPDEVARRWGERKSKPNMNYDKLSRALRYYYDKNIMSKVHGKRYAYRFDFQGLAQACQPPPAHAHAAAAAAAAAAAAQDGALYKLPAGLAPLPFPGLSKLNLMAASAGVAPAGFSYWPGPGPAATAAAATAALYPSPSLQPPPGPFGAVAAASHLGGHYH
As to conditions: protein: recombinant; tags: N-terminal GST; dsDNA, one strand shown. The method in brief:
(§1)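 Beads coated with glutathione captured GST-fused human transcription factors that had been expressed in yeast, and the factors were then given DNA barcodes and pooled with a tag-only sample. The pools were incubated with 200 nmole of a random double-stranded 16-mer DNA library in Tris/NaCl/DTT/glycerol buffer for 30 min at room temperature, washed, crosslinked with 0.1% formaldehyde and proximity-ligated with BsaI/T4 ligase at 37 °C for 1 h. PCR amplification and Illumina NextSeq500 sequencing came last. Binding signal is each hexamer's read frequency for a factor divided by its frequency for the tag-only sample.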

The target of the next assay is ETV5 (Homo sapiens, UniProt P41161 1-510). The conditions noted are these: protein: recombinant; tags: N-terminal GST; dsDNA, one strand shown. Summed up: as §1
The next assay concerns the target HSF1 (Homo sapiens, UniProt Q00613 1-529). As to conditions: protein: recombinant; tags: N-terminal GST; chain copies: 3; dsDNA, one strand shown. Summed up:
as §1

Another assay addresses T2, SPIC (Homo sapiens, UniProt Q8N5J4 1-248).
T2 sequence: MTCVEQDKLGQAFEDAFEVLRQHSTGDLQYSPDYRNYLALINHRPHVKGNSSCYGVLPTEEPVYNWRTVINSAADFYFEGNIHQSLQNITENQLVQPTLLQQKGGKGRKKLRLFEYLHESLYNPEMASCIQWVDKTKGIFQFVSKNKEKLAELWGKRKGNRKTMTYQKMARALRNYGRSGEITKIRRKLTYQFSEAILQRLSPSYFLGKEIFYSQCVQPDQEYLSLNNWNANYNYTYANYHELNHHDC
As to conditions: protein: recombinant; tags: N-terminal GST; dsDNA, one strand shown. The method in brief:
as §1

A further assay concerns the target ELF4 (Homo sapiens, UniProt Q99607 1-663). As to conditions: protein: recombinant; tags: N-terminal GST; dsDNA, one strand shown. Summed up: as §1
In the next assay the target is T3, ELK4 (Homo sapiens, UniProt P28324-2 1-405).
T3 sequence: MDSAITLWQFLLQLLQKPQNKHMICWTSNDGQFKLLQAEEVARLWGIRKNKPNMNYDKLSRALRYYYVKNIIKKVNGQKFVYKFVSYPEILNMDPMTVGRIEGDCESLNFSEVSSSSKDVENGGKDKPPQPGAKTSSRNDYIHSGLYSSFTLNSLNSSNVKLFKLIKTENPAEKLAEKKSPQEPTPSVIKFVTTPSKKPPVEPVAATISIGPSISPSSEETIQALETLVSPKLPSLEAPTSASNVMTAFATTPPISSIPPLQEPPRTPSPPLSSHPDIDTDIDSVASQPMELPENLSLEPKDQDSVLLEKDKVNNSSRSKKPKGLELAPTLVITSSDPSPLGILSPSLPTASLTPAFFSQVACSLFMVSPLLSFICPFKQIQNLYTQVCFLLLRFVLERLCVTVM
The conditions noted are these: protein: recombinant; tags: N-terminal GST; dsDNA, one strand shown. Summed up:
as §1

The next assay has as its target T4, ETV2 (Homo sapiens, UniProt O00321 1-342).
T4 sequence: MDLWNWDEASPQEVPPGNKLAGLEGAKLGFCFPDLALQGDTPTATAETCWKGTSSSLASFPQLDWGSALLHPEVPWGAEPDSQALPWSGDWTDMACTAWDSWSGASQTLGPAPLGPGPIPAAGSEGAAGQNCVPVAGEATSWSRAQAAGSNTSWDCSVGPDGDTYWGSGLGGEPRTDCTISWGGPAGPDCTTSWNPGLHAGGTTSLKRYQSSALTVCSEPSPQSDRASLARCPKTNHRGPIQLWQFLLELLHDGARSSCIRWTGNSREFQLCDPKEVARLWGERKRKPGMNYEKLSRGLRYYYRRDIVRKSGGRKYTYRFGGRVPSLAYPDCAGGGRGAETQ
As to conditions: protein: recombinant; tags: N-terminal GST; dsDNA, one strand shown. The method in brief:
as §1

The next assay deals with T5, ELF3 (Homo sapiens, UniProt P78545 1-371).
T5 sequence: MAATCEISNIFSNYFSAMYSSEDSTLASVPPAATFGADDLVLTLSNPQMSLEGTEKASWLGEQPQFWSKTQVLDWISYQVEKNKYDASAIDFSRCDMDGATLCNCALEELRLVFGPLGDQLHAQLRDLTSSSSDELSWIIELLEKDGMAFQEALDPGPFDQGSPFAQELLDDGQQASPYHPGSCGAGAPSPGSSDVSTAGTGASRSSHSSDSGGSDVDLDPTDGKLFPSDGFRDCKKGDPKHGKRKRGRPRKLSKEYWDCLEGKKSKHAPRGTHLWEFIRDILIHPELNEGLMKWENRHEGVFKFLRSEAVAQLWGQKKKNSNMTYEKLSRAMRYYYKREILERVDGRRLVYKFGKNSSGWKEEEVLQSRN
As to conditions: protein: recombinant; tags: N-terminal GST; dsDNA, one strand shown. The method in brief:
as §1

For the next assay, the target named is CRX (Homo sapiens, UniProt O43186 1-299). The conditions noted are these: protein: recombinant; tags: N-terminal GST; dsDNA, one strand shown. The method in brief: as §1
Another assay deals with ETV1 (Homo sapiens, UniProt P50549 1-477). The conditions noted are these: protein: recombinant; tags: N-terminal GST; dsDNA, one strand shown. The method in brief:
as §1

Another assay deals with T6, ERF (Homo sapiens, UniProt P50548 1-548).
T6 sequence: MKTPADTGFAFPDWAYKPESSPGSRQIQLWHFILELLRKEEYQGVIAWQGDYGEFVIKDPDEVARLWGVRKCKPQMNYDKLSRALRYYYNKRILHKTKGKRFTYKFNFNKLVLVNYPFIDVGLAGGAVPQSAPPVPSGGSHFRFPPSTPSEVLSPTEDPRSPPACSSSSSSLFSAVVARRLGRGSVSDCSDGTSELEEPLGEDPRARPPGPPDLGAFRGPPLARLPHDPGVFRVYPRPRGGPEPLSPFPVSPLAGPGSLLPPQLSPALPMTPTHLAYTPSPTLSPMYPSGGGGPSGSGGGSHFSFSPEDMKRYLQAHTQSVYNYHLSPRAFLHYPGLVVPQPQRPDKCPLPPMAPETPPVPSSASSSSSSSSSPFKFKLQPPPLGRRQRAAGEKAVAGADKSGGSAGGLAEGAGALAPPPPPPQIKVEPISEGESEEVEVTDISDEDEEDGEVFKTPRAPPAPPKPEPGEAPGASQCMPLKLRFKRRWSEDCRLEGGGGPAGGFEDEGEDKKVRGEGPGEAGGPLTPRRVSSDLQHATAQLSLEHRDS
As to conditions: protein: recombinant; tags: N-terminal GST; dsDNA, one strand shown. Summed up: as §1

Another assay deals with T7, ETV3L (Homo sapiens, UniProt Q6ZN32 1-361).
T7 sequence: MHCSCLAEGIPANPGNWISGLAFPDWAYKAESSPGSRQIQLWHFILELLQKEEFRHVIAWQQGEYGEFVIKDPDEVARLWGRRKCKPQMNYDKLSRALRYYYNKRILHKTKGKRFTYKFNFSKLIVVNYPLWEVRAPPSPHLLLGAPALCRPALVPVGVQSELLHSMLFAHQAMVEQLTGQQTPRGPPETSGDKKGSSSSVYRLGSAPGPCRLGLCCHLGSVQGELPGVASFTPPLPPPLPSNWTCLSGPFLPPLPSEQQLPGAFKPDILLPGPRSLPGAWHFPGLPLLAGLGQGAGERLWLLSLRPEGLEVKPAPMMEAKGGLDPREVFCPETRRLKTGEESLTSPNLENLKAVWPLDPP
The conditions noted are these: protein: recombinant; tags: N-terminal GST; dsDNA, one strand shown. Summed up: as §1

Another assay addresses T8, ETS2 (Homo sapiens, UniProt P15036 1-469).
T8 sequence: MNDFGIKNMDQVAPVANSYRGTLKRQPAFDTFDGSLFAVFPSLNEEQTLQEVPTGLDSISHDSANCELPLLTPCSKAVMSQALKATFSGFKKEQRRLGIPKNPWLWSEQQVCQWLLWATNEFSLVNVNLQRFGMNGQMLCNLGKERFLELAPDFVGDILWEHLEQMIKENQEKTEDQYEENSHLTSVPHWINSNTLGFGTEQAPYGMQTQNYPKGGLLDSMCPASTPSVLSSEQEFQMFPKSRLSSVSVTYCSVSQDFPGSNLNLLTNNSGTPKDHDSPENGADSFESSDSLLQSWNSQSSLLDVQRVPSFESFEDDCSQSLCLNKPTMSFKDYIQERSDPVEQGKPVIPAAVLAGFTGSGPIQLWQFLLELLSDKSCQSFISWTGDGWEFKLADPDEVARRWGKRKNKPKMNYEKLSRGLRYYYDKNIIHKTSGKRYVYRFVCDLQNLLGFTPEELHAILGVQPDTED
As to conditions: protein: recombinant; tags: N-terminal GST; dsDNA, one strand shown. The method in brief: as §1

In a further assay the target is T9, SPDEF (Homo sapiens, UniProt O95238 1-335).
T9 sequence: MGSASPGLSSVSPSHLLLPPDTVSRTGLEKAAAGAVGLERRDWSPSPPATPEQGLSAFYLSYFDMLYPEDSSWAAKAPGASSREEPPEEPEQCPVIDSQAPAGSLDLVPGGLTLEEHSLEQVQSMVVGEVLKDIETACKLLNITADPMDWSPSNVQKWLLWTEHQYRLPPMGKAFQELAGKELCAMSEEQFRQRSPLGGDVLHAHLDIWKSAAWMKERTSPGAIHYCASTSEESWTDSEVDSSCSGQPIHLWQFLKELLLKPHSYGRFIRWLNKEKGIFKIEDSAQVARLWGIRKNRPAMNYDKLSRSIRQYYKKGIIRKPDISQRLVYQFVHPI
As to conditions: protein: recombinant; tags: N-terminal GST; dsDNA, one strand shown. Summed up: as §1

The target in a further assay is T10, ETV7 (Homo sapiens, UniProt Q9Y603 1-341).
T10 sequence: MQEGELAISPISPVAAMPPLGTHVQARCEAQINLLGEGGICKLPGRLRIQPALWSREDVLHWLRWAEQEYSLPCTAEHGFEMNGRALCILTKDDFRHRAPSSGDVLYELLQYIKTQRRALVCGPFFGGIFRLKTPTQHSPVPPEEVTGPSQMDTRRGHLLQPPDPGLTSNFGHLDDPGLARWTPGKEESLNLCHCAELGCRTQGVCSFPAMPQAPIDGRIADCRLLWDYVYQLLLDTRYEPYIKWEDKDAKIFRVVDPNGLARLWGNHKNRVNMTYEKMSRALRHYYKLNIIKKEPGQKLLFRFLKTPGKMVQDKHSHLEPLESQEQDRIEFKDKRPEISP
The conditions noted are these: protein: recombinant; tags: N-terminal GST; dsDNA, one strand shown. Summed up: as §1

Another assay addresses T11, ELF5 (Homo sapiens, UniProt Q9UKW6-2 1-255).
T11 sequence: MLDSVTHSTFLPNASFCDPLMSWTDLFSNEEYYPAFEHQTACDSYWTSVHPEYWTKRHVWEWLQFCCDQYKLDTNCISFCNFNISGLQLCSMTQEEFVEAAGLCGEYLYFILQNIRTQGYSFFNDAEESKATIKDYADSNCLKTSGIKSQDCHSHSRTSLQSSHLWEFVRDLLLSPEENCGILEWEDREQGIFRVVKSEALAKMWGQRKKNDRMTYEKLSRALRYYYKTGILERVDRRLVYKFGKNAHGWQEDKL
As to conditions: protein: recombinant; tags: N-terminal GST; dsDNA, one strand shown. The method in brief: as §1

In a further assay the target is T12, ETV3 (Homo sapiens, UniProt P41162-2 1-143).
T12 sequence: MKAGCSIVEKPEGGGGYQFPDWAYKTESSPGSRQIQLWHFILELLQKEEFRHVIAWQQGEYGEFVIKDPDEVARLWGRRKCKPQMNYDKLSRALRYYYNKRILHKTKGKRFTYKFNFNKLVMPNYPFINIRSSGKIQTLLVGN
The conditions noted are these: protein: recombinant; tags: N-terminal GST; dsDNA, one strand shown. Summed up: as §1

A further assay has as its target ETV6 (Homo sapiens, UniProt P41212 1-452). As to conditions: protein: recombinant; tags: N-terminal GST; dsDNA, one strand shown. Summed up: as §1

Sequence of CRX (O43186 whole entry): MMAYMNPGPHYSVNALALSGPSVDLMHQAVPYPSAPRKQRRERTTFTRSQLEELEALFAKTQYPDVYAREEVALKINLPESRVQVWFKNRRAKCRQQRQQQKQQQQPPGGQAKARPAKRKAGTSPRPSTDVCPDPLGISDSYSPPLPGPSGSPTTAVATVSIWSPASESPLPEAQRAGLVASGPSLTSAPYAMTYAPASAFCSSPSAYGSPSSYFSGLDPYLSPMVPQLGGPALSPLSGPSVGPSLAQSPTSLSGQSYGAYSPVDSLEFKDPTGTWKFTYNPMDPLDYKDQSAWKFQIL
Sequence of ETV5 (P41161 whole entry): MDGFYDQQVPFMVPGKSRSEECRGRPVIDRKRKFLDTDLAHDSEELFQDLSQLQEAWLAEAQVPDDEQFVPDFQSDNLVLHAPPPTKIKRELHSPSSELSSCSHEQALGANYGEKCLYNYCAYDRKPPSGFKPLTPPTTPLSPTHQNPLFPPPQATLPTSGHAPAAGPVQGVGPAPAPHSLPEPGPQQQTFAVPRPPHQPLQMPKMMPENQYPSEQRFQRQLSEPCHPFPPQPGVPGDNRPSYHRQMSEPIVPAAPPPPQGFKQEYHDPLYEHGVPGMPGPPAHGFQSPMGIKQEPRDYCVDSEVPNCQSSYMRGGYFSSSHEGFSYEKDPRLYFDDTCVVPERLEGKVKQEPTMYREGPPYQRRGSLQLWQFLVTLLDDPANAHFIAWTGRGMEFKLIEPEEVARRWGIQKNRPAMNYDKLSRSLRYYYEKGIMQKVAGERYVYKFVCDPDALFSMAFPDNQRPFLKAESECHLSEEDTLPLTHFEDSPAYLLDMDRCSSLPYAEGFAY
Sequence of ETV1 (P50549 whole entry): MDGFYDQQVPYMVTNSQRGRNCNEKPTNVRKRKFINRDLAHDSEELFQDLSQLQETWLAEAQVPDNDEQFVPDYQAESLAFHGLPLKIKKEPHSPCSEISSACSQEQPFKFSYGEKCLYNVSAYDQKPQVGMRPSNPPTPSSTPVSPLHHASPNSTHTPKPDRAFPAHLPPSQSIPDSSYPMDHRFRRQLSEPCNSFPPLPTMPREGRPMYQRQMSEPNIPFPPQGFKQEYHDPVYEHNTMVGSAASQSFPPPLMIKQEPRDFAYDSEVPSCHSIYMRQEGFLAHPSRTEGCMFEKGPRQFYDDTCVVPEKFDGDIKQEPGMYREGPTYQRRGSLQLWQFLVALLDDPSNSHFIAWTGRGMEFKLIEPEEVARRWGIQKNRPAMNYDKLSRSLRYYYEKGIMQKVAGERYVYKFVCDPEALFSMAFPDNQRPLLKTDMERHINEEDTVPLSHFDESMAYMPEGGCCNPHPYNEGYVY
Sequence of HSF1 (Q00613 whole entry): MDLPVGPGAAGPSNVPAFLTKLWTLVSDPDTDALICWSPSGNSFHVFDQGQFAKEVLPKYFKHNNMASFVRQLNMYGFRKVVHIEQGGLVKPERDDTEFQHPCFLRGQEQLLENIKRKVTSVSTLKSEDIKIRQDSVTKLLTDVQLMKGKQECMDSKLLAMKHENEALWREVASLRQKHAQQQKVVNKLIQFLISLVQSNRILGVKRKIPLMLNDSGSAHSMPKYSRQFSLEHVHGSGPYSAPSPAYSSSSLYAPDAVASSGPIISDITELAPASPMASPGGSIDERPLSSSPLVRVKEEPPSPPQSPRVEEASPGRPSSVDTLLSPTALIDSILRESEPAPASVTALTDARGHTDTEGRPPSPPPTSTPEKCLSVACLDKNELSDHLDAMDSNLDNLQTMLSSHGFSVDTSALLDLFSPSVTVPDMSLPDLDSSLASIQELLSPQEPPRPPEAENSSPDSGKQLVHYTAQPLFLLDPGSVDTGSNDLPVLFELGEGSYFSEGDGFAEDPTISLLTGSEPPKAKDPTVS
Sequence of ETV6 (P41212 whole entry): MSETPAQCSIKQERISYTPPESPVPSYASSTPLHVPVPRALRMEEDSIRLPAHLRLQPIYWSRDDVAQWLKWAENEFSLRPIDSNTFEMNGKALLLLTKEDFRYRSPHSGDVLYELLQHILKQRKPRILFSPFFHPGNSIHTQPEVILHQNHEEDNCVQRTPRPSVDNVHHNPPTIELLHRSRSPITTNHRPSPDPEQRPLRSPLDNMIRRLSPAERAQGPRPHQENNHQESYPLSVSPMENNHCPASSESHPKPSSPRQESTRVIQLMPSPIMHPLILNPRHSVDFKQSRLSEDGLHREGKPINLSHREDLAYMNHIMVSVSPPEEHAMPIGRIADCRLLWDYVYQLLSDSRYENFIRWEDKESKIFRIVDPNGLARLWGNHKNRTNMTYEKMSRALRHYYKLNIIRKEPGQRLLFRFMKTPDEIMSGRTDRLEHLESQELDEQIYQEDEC
Sequence of ELF4 (Q99607 whole entry): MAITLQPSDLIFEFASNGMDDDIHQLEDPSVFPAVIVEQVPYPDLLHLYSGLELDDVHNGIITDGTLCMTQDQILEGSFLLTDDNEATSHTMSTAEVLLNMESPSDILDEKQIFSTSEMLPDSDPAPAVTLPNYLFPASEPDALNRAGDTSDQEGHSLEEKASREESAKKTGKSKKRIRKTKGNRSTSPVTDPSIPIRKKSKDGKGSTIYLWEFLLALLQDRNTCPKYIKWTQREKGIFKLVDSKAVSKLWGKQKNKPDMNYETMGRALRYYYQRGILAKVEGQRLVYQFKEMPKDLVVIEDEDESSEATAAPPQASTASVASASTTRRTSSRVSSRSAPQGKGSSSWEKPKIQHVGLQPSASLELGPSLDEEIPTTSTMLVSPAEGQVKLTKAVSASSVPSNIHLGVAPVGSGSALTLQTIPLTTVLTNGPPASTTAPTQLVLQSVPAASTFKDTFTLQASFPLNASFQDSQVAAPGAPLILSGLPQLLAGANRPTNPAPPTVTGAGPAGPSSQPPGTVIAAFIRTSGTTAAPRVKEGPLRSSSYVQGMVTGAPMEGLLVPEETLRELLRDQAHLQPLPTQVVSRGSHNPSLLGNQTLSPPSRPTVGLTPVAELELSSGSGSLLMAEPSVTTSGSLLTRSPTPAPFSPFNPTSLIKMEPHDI

Regarding CCAATA, the binding signal is 1.19 fold enrichment (6-mer frequency, TF over GST control) with FEV; 1.29 fold enrichment (6-mer frequency, TF over GST control) in the assay with ETV5; 1.12 fold enrichment (6-mer frequency, TF over GST control) in the assay with HSF1; 1.18 fold enrichment (6-mer frequency, TF over GST control) with SPIC; 1.29 fold enrichment (6-mer frequency, TF over GST control) in the assay with ELF4; 1.23 fold enrichment (6-mer frequency, TF over GST control) with ELK4. Further, the binding signal with ETV2 is 1.09 fold enrichment (6-mer frequency, TF over GST control); in the assay with ELF3, 1.25 fold enrichment (6-mer frequency, TF over GST control); with CRX, 1.22 fold enrichment (6-mer frequency, TF over GST control); in the assay with ETV1, 1.21 fold enrichment (6-mer frequency, TF over GST control); with ERF it was 1.34 fold enrichment (6-mer frequency, TF over GST control); with ETV3L, 1.21 fold enrichment (6-mer frequency, TF over GST control). Also, the binding signal with ETS2 is 1.28 fold enrichment (6-mer frequency, TF over GST control); with SPDEF, 1.24 fold enrichment (6-mer frequency, TF over GST control); in the assay with ETV7, 1.14 fold enrichment (6-mer frequency, TF over GST control); in the assay with ELF5, 1.13 fold enrichment (6-mer frequency, TF over GST control); in the assay with ETV3, 1.19 fold enrichment (6-mer frequency, TF over GST control); with ETV6, 1.23 fold enrichment (6-mer frequency, TF over GST control).
